Measurements from PubChem BioAssay AID1159580 (chemical genetic matrix, 2015).
“And” between values parts separate entries of the source, which are not always exact repeats. Identical values can stand only once. Among all 5,500 compounds or so, about 2,000 (36%) were called active. Another 18% or so got no clear call; they are omitted. No stated cut-off is given here; in the data, active means normalized growth mostly below about 0.91 (no sharp cut-off); inconclusive means no clear call, values can overlap the other calls; inactive means mostly above about 0.92. Some of the results follow.

Assay: chemical genetic growth profiling, strain panel (AID 1159580);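 further: tested at 20 µM; growth read once vehicle control cultures reached saturation at 30 °C; 1 = growth at the plate median or of vehicle wells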
Conditions: S. cerevisiae deletion strains, growth OD

Measured: normalized growth

O=c1ccc2cc(O[C@@H]3O[C@H](CO)[C@@H](O)[C@H](O)[C@H]3O)c(O)cc2o1
inactive: locus YAL013W, strain DEP1, stronger effect = lower value 1.04 | locus YAL021C, strain ccr4, stronger effect = lower value 0.991 | locus YAL026C, strain drs2, stronger effect = lower value 0.997 | locus YAL030W, strain snc1, stronger effect = lower value 0.971 | locus YBL061C, strain skt5, stronger effect = lower value 0.972 | locus YBR009C, strain hhf1, stronger effect = lower value 1.01 | locus YBR021W, strain FUR4, stronger effect = lower value 1.06 | locus YBR023C, strain chs3, stronger effect = lower value 0.983 | locus YBR171W, strain sec66, stronger effect = lower value 0.956 | locus YBR229C, strain ROT2, stronger effect = lower value 1.02 | locus YBR231C, strain swc5, stronger effect = lower value 0.982 | locus YBR279W, strain paf1, stronger effect = lower value 0.988 | locus YCL011C, strain gbp2, stronger effect = lower value 0.99 | locus YCL016C, strain dcc1, stronger effect = lower value 0.999 | locus YCL029C, strain bik1, stronger effect = lower value 0.998 | locus YCL061C, strain MRC1, stronger effect = lower value 0.983 | locus YCL069W, strain vba3, stronger effect = lower value 0.977 | locus YCR088W, strain abp1, stronger effect = lower value 0.978 | locus YDL005C, strain med2, stronger effect = lower value 0.958 | locus YDL035C, strain GPR1, stronger effect = lower value 1.04 | locus YDL040C, strain nat1, stronger effect = lower value 0.976 | locus YDL074C, strain BRE1, stronger effect = lower value 1.02 | locus YDL101C, strain DUN1, stronger effect = lower value 1.01 | locus YDL134C, strain PPH21, stronger effect = lower value 1.02 | locus YDL185W, strain tfp1, stronger effect = lower value 1 | locus YDL192W, strain arf1, stronger effect = lower value 0.991 | locus YDR001C, strain nth1, stronger effect = lower value 0.987 | locus YDR069C, strain doa4, stronger effect = lower value 0.977 | locus YDR101C, strain arx1, stronger effect = lower value 0.995 | locus YDR137W, strain rgp1, stronger effect = lower value 1 | locus YDR159W, strain sac3, stronger effect = lower value 0.978 | locus YDR162C, strain NBP2, stronger effect = lower value 1.04 | locus YDR195W, strain ref2 0.875 | locus YDR297W, strain sur2, stronger effect = lower value 0.988 | locus YDR318W, strain mcm21, stronger effect = lower value 0.999 | locus YDR334W, strain swr1, stronger effect = lower value 0.982 | locus YDR335W, strain msn5, stronger effect = lower value 0.995 | locus YDR388W, stronger effect = lower value 0.986 | locus YDR392W, strain spt3, stronger effect = lower value 1.02 | locus YDR502C, strain sam2, stronger effect = lower value 0.993 | locus YEL003W, strain gim4, stronger effect = lower value 0.986 | locus YEL037C, strain rad23, stronger effect = lower value 0.982 | locus YEL061C, strain CIN8 (second series), stronger effect = lower value 0.974 | locus YEL061C, strain CIN8, stronger effect = lower value 1.01 | locus YER015W, strain faa2, stronger effect = lower value 0.992 | locus YER016W, strain bim1, stronger effect = lower value 0.983 | locus YER110C, stronger effect = lower value 0.99 | locus YER111C, strain swi4, stronger effect = lower value 0.961 | locus YER155C, strain BEM2 (second series), stronger effect = lower value 0.927 | locus YER155C, strain BEM2, stronger effect = lower value 1 | locus YER167W, strain BCK2, stronger effect = lower value 1.02 | locus YFR010W, strain ubp6, stronger effect = lower value 0.974 | locus YGL078C, strain dbp3, stronger effect = lower value 0.997 | locus YGL086W, strain mad1, stronger effect = lower value 0.979 | locus YGL167C, strain pmr1, stronger effect = lower value 0.964 | locus YGL173C, strain kem1, stronger effect = lower value 0.977 | locus YGL227W, strain vid30, stronger effect = lower value 0.981 | locus YGL240W, strain doc1, stronger effect = lower value 0.981 | locus YGL248W, strain PDE1, stronger effect = lower value 1.03 | locus YGL253W, strain hxk2, stronger effect = lower value 0.994 | locus YGR135W, strain pre9, stronger effect = lower value 0.995 | locus YGR252W, strain gcn5, stronger effect = lower value 0.997 | locus YHR013C, strain ard1, stronger effect = lower value 0.963 | locus YHR027C, strain rpn1, stronger effect = lower value 0.978 | locus YHR030C, strain SLT2, stronger effect = lower value 1.01 and 1.03 | locus YHR079C, strain IRE1 (second series), stronger effect = lower value 0.99 | locus YHR079C, strain IRE1, stronger effect = lower value 1.02 | locus YHR094C, strain hxt1, stronger effect = lower value 0.995 | locus YHR129C, strain ARP1, stronger effect = lower value 1.02 | locus YHR142W, strain chs7, stronger effect = lower value 0.982 | locus YHR200W, strain rpn10, stronger effect = lower value 0.999 | locus YIL066C, strain RNR3, stronger effect = lower value 1.05 | locus YIL073C, strain SPO22, stronger effect = lower value 1.02 | locus YIL125W, strain kgd1, stronger effect = lower value 0.995 | locus YIR030C, strain dcg1, stronger effect = lower value 0.986 | locus YJL092W, strain hpr5, stronger effect = lower value 0.994 | locus YJL095W, strain BCK1 (second series), stronger effect = lower value 0.973 | locus YJL095W, strain BCK1, stronger effect = lower value 1.01 and 1.02 | locus YJL115W, strain asf1, stronger effect = lower value 0.971 | locus YJL129C, strain trk1, stronger effect = lower value 0.993 | locus YJL134W, strain LCB3, stronger effect = lower value 1.01 | locus YJL154C, strain vps35, stronger effect = lower value 0.98 | locus YJL164C, strain tpk1, stronger effect = lower value 0.991 | locus YJL166W, strain qcr8, stronger effect = lower value 0.962 | locus YJL168C, strain set2, stronger effect = lower value 0.987 | locus YJL187C, strain SWE1 (second series), stronger effect = lower value 1.01 | locus YJR043C, strain POL32, stronger effect = lower value 1.04 | locus YJR066W, strain TOR1, stronger effect = lower value 0.954 | locus YKL009W, strain mrt4, stronger effect = lower value 0.978 | locus YKL068W, stronger effect = lower value 1 | locus YKL085W, strain MDH1 (second series), stronger effect = lower value 0.996 | locus YKL085W, strain MDH1, stronger effect = lower value 0.996 | locus YKL160W, strain elf1, stronger effect = lower value 0.992 | locus YKR001C, strain vps1, stronger effect = lower value 0.983 | locus YKR026C, strain gcn3, stronger effect = lower value 0.964 | locus YKR091W, strain srl3, stronger effect = lower value 0.971 | locus YLL001W, strain dnm1, stronger effect = lower value 0.962 | locus YLL026W, stronger effect = lower value 0.988 | locus YLL041C, strain sdh2, stronger effect = lower value 0.971 | locus YLR027C, strain aat2, stronger effect = lower value 0.983 | locus YLR039C, strain RIC1, stronger effect = lower value 1.03 | locus YLR058C, strain SHM2, stronger effect = lower value 1.02 | locus YLR102C, strain apc9, stronger effect = lower value 1 | locus YLR113W, strain HOG1, stronger effect = lower value 1.01 | locus YLR221C, strain rsa3, stronger effect = lower value 1.03 | locus YLR258W, strain gsy2, stronger effect = lower value 0.973 | locus YLR262C, strain YPT6 (second series), stronger effect = lower value 0.955 | locus YLR262C, strain YPT6, stronger effect = lower value 1.08 | locus YLR268W, strain sec22, stronger effect = lower value 0.989 | locus YLR320W, strain mms22, stronger effect = lower value 0.984 | locus YLR330W, strain CHS5, stronger effect = lower value 1.02 | locus YLR342W, strain FKS1 (second series), stronger effect = lower value 1.03 | locus YLR342W, strain FKS1, stronger effect = lower value 0.973 | locus YLR357W, strain rsc2, stronger effect = lower value 0.96 | locus YLR370C, strain arc18, stronger effect = lower value 0.989 | locus YLR371W, strain rom2, stronger effect = lower value 0.993 | locus YLR384C, strain iki3, stronger effect = lower value 0.97 | locus YLR418C, strain cdc73, stronger effect = lower value 1.03 | locus YML016C, strain PPZ1, stronger effect = lower value 1.02 | locus YML032C, strain rad52, stronger effect = lower value 1.01 | locus YML120C, strain ndi1, stronger effect = lower value 0.978 | locus YML124C, strain tub3, stronger effect = lower value 0.991 | locus YMR058W, strain fet3, stronger effect = lower value 0.978 | locus YMR078C, strain ctf18, stronger effect = lower value 0.99 | locus YMR125W, strain sto1, stronger effect = lower value 0.97 | locus YMR129W, stronger effect = lower value 0.991 | locus YMR205C, strain PFK2, stronger effect = lower value 0.962 | locus YMR223W, strain ubp8, stronger effect = lower value 0.99 | locus YMR231W, strain pep5, stronger effect = lower value 0.971 | locus YMR307W, strain GAS1, stronger effect = lower value 1.09 | locus YNL067W, strain RPL9B, stronger effect = lower value 1.01 | locus YNL071W, strain lat1, stronger effect = lower value 0.993 | locus YNL128W, strain TEP1, stronger effect = lower value 1.03 | locus YNL183C, strain NPR1, stronger effect = lower value 0.962 | locus YNL209W, strain ssb2, stronger effect = lower value 0.993 | locus YNL233W, strain BNI4, stronger effect = lower value 1.01 | locus YNL248C, strain rpa49, stronger effect = lower value 1.01 | locus YNL250W, strain rad50, stronger effect = lower value 1.02 | locus YNL271C, strain bni1, stronger effect = lower value 0.993 | locus YNL298W, strain CLA4, stronger effect = lower value 0.985 | locus YNL307C, strain MCK1, stronger effect = lower value 1 | locus YNL322C, strain KRE1 (second series), stronger effect = lower value 0.947 | locus YNR049C, strain mso1, stronger effect = lower value 0.973 | locus YNR052C, strain pop2, stronger effect = lower value 0.994 | locus YOL012C, strain htz1 0.76 | locus YOL147C, strain pex11, stronger effect = lower value 0.996 | locus YOR001W, strain rrp6, stronger effect = lower value 0.987 | locus YOR061W, strain CKA2, stronger effect = lower value 1.02 | locus YOR069W, strain VPS5, stronger effect = lower value 1.01 | locus YOR070C, strain gyp1, stronger effect = lower value 0.981 | locus YOR080W, strain dia2, stronger effect = lower value 0.948 | locus YOR083W, strain WHI5, stronger effect = lower value 0.981 | locus YOR106W, strain vam3, stronger effect = lower value 0.97 | locus YOR136W, strain idh2, stronger effect = lower value 0.991 | locus YOR144C, strain elg1, stronger effect = lower value 0.999 | locus YOR184W, strain ser1, stronger effect = lower value 0.997 | locus YOR231W, strain MKK1, stronger effect = lower value 1.04 | locus YOR265W, strain rbl2, stronger effect = lower value 0.984 | locus YOR270C, strain vph1, stronger effect = lower value 1 | locus YOR290C, strain snf2, stronger effect = lower value 1 | locus YOR316C, strain cot1, stronger effect = lower value 0.991 | locus YPL051W, strain arl3, stronger effect = lower value 0.99 | locus YPL078C, strain atp4, stronger effect = lower value 0.962 | locus YPL106C, strain sse1, stronger effect = lower value 0.962 | locus YPL240C, strain hsp82, stronger effect = lower value 0.968 | locus YPL241C, strain CIN2, stronger effect = lower value 1.01 | locus YPL256C, strain CLN2, stronger effect = lower value 1.02 | locus YPR119W, strain clb2, stronger effect = lower value 0.99 | locus YPR141C, strain kar3, stronger effect = lower value 0.996 | locus YPR163C, strain tif3, stronger effect = lower value 0.987 | locus YPR167C, strain met16, stronger effect = lower value 0.986 | strain wtn01, stronger effect = lower value 0.997
